What all share (design): scale not given: direction of the effect not stated beside the values
Experiment [1] addresses Protein translocase subunit SecA (Escherichia coli (strain K12)) (UniProt P10408). As to the kind of experiment: Assay to Identify E. coli SecA ATPase Inhibitors. The conditions noted are these: 30 µM. The experiment is classed as functional.
Experiment [2] has as its target T1, Ubiquitin-activating enzyme e1, putative (Leishmania donovani (strain BPK282A1)) (UniProt E9BSI1).
T1 sequence (whole entry): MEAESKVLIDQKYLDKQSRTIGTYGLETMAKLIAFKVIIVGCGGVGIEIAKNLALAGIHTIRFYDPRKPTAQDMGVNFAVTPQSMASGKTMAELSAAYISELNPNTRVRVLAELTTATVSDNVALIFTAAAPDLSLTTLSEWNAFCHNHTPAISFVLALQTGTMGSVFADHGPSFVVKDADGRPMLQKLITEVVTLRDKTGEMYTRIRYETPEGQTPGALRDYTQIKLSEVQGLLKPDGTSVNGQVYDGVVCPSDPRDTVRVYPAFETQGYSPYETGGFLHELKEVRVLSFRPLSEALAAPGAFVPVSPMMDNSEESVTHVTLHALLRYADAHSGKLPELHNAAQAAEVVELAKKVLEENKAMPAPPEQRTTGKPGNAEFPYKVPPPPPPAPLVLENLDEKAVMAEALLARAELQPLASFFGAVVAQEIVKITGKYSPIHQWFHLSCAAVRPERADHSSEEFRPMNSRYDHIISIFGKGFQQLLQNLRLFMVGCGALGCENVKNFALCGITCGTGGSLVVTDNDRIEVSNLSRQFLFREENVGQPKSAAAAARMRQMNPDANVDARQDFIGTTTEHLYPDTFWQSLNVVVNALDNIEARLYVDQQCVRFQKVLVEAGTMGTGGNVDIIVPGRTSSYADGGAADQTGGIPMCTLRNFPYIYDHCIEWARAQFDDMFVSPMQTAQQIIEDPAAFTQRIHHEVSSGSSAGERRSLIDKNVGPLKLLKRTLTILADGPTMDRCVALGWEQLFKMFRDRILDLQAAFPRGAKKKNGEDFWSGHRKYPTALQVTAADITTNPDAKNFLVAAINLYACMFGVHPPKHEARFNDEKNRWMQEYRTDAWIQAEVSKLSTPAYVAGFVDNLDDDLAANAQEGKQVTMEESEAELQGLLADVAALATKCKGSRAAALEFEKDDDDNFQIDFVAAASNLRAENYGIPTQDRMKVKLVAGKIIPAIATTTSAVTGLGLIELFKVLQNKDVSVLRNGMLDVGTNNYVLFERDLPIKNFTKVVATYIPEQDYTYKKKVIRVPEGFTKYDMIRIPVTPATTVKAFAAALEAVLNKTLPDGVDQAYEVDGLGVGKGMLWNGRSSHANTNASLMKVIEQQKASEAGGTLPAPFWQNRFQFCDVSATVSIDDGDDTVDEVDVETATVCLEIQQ
As to the kind of experiment: Leishmania donovani Ubiquitin Activating Enzyme (LdE1). The experiment is classed as functional. The conditions noted are these: 30 µM.

Experiment [3] deals with AMP-activated protein kinase, AMPK (Homo sapiens) (UniProt P54646+O43741+P54619+Q9UGJ0+Q9Y478+Q13131+Q9UGI9). As to the kind of experiment: AMP-dependent Kinase enzyme assay. An in vitro enzyme assay that detects ADP turnover that is directly proportional to AMPK activity. This uses naive AMPK that is activated during the assay with MK-8722. The experiment is classed as functional. The following applies: 30 µM.

Experiment [4] deals with Sialic acid-binding Ig-like lectin 9 (Homo sapiens) (UniProt Q9Y336). Kind of experiment: Hs-Siglec9 ALPHAscreen SOP 20170721. The following applies: 10 µM.
In another experiment the test system is Trypanosoma cruzi. Kind of experiment: Trypanosoma cruzi phosphomannomutase and mannose-1-phosphate guanylyltransferase assay. It is filed as functional. The following applies: 10 µM.
Experiment [5] has as its target T2, Arginase-2, mitochondrial (Homo sapiens) (UniProt P78540).
T2 sequence (whole entry): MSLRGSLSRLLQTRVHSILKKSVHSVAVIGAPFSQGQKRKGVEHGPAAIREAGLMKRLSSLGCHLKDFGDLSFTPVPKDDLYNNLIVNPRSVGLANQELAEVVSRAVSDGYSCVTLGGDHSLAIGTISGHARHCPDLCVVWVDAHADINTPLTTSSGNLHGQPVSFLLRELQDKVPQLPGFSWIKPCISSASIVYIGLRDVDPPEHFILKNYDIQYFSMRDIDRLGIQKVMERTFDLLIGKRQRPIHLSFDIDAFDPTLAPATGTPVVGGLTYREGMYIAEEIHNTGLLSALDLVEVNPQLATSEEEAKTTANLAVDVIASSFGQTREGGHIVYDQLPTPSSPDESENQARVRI
Kind of experiment: in vitro enzyme assay to detect the production of urea directly proportional to the activity of Arginase II. Also: in the data most compounds retested in dose-response had high values. It is filed as functional. The conditions noted are these: 33.3 µM.

Experiment [6] deals with T3, Proteasome subunit beta (Trypanosoma cruzi) (UniProt O96673).
T3 sequence (whole entry): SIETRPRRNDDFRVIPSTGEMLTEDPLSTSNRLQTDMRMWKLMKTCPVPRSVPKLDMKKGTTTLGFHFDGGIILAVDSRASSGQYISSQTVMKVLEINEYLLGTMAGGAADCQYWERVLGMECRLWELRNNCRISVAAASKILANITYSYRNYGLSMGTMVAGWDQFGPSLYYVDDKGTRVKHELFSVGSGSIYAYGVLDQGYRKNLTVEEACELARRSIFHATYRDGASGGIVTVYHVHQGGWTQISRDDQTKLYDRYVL
As to the kind of experiment: Trypanosoma cruzi proteasome chymotrypsin-like activity (TcProtChymo) assay. Also: in the data most compounds retested in dose-response had high values. It is filed as functional. The conditions noted are these: 9.37 µM.

For another experiment, the species on record is Homo sapiens. As to the kind of experiment: To identify inhibition of the IFN signalling (Jak-Stat) pathway via expression of an eGFP reporter gene under the control of an IFN-stimulated response element (ISRE) containing MxA promoter. The experiment is classed as functional. The conditions noted are these: 30 µM.
Experiment [7] has as its target T4, Tyrosyl-tRNA synthetase, putative (Trypanosoma cruzi (strain CL Brener)) (UniProt Q4DSP6).
T4 sequence (whole entry): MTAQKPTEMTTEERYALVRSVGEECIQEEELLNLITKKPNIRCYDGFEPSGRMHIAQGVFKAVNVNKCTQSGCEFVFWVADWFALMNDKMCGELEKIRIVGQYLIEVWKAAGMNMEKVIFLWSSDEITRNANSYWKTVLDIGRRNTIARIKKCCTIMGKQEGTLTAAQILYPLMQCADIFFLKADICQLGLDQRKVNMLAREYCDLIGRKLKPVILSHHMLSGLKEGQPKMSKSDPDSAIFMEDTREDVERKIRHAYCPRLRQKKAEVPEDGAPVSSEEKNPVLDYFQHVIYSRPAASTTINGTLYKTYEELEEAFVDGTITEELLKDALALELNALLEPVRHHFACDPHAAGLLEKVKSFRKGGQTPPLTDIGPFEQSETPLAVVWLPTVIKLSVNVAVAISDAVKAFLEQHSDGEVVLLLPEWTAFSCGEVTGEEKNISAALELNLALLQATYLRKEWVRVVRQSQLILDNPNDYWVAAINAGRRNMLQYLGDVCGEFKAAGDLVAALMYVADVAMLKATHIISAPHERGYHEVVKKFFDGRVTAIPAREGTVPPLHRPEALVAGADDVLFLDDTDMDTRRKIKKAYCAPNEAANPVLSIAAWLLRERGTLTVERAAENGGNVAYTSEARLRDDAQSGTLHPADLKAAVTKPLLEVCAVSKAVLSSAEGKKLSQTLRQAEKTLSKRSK
Kind of experiment: Trypanosoma cruzi tyrosyl tRNA synthetase (TcYRS) _High Tyrosine SOP. Also: in the data most compounds retested in dose-response had high values. The experiment is classed as functional. The following applies: 30 µM.

The target of experiment [8] is T4, Tyrosyl-tRNA synthetase, putative (Trypanosoma cruzi (strain CL Brener)). As to the kind of experiment: Trypanosoma cruzi tyrosyl tRNA synthetase (TcYRS) SOP. It is filed as functional. The conditions noted are these: 30 µM.
For experiment [9], the target named is Chromo domain-containing protein 1 (Saccharomyces cerevisiae (strain ATCC 204508 / S288c) (Baker's yeast)) (UniProt P32657). Kind of experiment: ScCHD-1 Enzyme Inhibition Assay. Also: in the data most compounds retested in dose-response had high values. The following applies: 30 µM. It is filed as functional.

Molecules are shown by their SMILES. For some of these results: Entries with a potency or affinity are not part of this list.

Chain of Chromo domain-containing protein 1 (Saccharomyces cerevisiae (strain ATCC 204508 / S288c) (Baker's yeast)) (P32657 whole entry, the tested form may be a part): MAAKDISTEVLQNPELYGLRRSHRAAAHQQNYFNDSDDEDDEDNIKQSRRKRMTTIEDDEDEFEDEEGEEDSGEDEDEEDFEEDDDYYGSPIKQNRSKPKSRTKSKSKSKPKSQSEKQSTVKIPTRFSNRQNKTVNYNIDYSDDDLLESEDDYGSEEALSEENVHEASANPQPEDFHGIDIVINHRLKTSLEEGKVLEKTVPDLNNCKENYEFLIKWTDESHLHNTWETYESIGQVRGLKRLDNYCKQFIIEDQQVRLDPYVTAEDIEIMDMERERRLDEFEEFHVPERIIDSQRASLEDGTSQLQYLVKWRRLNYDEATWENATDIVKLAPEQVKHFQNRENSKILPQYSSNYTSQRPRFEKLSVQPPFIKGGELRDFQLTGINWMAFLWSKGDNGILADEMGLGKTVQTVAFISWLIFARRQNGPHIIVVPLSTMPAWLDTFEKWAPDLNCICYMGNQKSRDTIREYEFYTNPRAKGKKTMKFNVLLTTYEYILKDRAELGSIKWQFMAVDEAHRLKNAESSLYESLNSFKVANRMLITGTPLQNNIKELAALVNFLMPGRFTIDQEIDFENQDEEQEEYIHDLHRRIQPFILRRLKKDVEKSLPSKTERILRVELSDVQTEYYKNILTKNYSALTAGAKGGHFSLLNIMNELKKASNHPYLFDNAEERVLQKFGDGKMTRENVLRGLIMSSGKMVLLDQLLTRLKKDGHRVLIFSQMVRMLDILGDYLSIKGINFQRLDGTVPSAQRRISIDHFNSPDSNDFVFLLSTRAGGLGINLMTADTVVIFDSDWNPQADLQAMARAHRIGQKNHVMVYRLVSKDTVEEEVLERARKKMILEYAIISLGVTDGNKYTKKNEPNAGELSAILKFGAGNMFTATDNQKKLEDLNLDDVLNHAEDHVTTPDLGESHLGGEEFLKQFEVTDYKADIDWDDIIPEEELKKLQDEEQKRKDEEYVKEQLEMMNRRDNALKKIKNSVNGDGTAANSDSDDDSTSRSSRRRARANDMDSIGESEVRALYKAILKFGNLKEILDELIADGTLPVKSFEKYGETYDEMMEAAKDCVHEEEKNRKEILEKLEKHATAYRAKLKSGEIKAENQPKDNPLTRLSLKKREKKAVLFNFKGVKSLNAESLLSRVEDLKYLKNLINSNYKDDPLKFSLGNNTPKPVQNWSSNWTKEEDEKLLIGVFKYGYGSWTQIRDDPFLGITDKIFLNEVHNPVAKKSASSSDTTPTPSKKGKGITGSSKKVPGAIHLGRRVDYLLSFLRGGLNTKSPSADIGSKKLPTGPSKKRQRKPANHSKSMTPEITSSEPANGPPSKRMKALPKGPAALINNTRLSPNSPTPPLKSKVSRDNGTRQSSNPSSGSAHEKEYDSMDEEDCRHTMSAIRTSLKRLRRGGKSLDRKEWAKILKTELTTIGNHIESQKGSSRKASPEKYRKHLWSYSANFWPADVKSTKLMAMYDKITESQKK
Chain of Protein translocase subunit SecA (Escherichia coli (strain K12)) (P10408 whole entry): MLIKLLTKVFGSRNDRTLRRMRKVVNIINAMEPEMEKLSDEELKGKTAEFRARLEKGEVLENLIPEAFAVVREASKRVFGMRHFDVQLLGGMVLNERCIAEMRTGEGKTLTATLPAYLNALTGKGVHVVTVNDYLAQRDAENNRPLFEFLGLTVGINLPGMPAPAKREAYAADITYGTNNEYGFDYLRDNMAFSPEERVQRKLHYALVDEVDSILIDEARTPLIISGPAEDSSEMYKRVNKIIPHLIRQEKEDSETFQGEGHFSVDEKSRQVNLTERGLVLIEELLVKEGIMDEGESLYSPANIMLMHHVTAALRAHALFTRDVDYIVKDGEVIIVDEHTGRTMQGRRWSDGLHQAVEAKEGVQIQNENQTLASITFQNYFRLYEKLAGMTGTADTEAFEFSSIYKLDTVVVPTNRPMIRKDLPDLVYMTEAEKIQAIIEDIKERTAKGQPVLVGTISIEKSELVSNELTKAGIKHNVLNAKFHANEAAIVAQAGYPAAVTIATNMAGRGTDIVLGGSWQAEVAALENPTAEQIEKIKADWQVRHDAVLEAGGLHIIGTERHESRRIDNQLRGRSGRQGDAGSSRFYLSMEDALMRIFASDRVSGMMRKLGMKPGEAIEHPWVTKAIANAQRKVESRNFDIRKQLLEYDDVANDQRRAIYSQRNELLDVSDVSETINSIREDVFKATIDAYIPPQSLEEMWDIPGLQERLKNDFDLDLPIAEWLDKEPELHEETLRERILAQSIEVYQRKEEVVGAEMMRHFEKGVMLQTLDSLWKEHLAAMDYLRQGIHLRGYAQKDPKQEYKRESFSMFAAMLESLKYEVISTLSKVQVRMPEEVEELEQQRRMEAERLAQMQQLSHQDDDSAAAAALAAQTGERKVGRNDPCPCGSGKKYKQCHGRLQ
Chain of Sialic acid-binding Ig-like lectin 9 (Homo sapiens) (Q9Y336 whole entry): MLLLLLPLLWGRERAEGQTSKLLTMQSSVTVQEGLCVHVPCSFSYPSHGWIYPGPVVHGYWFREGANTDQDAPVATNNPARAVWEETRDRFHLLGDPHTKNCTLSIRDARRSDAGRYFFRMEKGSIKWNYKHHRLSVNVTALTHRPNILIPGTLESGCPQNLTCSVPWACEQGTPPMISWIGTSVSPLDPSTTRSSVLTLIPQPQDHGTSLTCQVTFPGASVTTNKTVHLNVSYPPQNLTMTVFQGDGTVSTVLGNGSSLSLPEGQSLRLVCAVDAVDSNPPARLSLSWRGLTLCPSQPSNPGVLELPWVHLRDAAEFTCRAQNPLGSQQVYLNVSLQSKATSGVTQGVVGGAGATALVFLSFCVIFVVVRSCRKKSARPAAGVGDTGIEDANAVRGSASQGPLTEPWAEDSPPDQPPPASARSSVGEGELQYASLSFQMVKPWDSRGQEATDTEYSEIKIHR

With `CS(=O)(=O)NC[C@]12COC[C@H]1CN(C(=O)c1ccoc1)C2`, the Percent Effect is -3.11% in [1]; 7.79% in experiment [2]; 7.55% in experiment [3]; 7.59% in [4]; -1.87% with Trypanosoma cruzi; 4.52% in experiment [5]. Moreover, the Percent Effect in experiment [6] is 10.6%; in the experiment filed under Homo sapiens, 21.3%; in experiment [7] it was 5.29%; in [8] it was 11.5%; in [9] it was -4.91%.
As to `O=S(=O)(c1cccs1)N1CCCn2cnc(CN3CCCC3)c2C1`, the Percent Effect in experiment [1] was -4.49%; in [2], 10.7%; in [3], -0.197%; in experiment [4], 0.986%; with Trypanosoma cruzi it was -3.48%; in experiment [5], -60.4%. For the same compound, the Percent Effect in experiment [6] was 13.8%; in the experiment filed under Homo sapiens, 7.16%; in experiment [7], 4.17%; in experiment [8] it was 12.5%; in experiment [9] it was -7.45%.
As for `Cn1ncc2c1NC(=O)CC2c1ccccc1Cl` (stereo unspecified), the Percent Effect in experiment [1] was -6.92%; in experiment [2], 10.5%; in experiment [3], 5.36%; in [4], 7.02%; with Trypanosoma cruzi, 3.6%; in [5], -5.92%. Moreover, the Percent Effect in [6] was 6.62%; in the experiment listed under Homo sapiens, 16.4%; in experiment [7], 1.06%; in experiment [8] it was 5.2%; in experiment [9], -0.659%.
`Cc1ccc(NC2CCN(C(=O)c3ccc(Cl)o3)CC2)nn1`: the Percent Effect in [1] was -6.79%; in experiment [2], 0%; in [3], 5.42%; in [4], -2.43%; with Trypanosoma cruzi it was -6.01%; in experiment [5], 1.15%. The Percent Effect in experiment [6] was 17.4%; in the experiment filed under Homo sapiens, 24.5%; in experiment [7], 0.49%; in experiment [8], -7.32%; in experiment [9], 4.23%.
Turning to `Cc1ccccc1CN1CCN(Cc2nccn2C)CC1`, the Percent Effect in experiment [1] was -3.45%; in experiment [2] it was 5.41%; in experiment [3], -4.75%; in experiment [4] it was 4.96%; in the experiment on Trypanosoma cruzi, -3.3%; in experiment [5], -1.6%. The Percent Effect in experiment [6] is 0.36%; in the experiment filed under Homo sapiens, 16.1%; in [7], 3.45%; in [8], 3.7%; in experiment [9], -1.25%.
Consider `O=C(c1ccoc1)N1CC[C@@H]2[C@H]1CCC(=O)N2c1ccccc1`, for which the Percent Effect in [1] is -4.24%; in experiment [2], 10.7%; in experiment [3] it was 10.1%; in experiment [4] it was -2.97%; in the experiment on Trypanosoma cruzi it was -1.97%; in experiment [5], -1.63%. In addition, the Percent Effect in [6] is 5.02%; in the experiment listed under Homo sapiens, 10.8%; in experiment [7], 9.57%; in [8] it was 14.1%; in experiment [9], -0.93%.
`CC(C)(C)NC(=O)C1CSCN1S(=O)(=O)c1ccc(F)cc1` (stereo unspecified): the Percent Effect in experiment [1] is -1.95%; in experiment [2], 6.33%; in experiment [3], 3.86%; in experiment [4] it was -0.312%; with Trypanosoma cruzi, -4%; in experiment [5] it was -4.52%. For the same compound, the Percent Effect in [6] is 15.4%; in the experiment filed under Homo sapiens, 21.8%; in experiment [7], 7.29%; in experiment [8] it was 20.2%; in experiment [9], -14.6%.
On to `Cc1ccc(C(=O)NC(C)CN2CCCC2=O)c(=O)[nH]1` (stereo unspecified), for which the Percent Effect in [1] is -6.8%; in [2], 5.48%; in [3], -5.61%; in [4] it was 0.134%; in the experiment with Trypanosoma cruzi it was -2.94%; in experiment [5] it was 0.455%. Besides, the Percent Effect in experiment [6] is 12.8%; in the experiment filed under Homo sapiens it was 18.2%; in experiment [7], 1.07%; in experiment [8], 2.5%; in [9], -0.198%.
As to `Cc1cccc(C2(CNC(=O)CCN3C(=O)CCC3=O)CCCC2)c1`, the Percent Effect in experiment [1] is -5.2%; in experiment [2], 10.1%; in [3], 1.38%; in experiment [4], 0.402%; with Trypanosoma cruzi, 5.95%; in experiment [5], -4.56%. For the same compound, the Percent Effect is 3.36% in experiment [6]; 8.93% in the experiment filed under Homo sapiens; 9.36% in experiment [7]; 13.9% in experiment [8]; -5.07% in experiment [9].
Turning to `O=S(=O)(Nc1cnn(C2CCOCC2)c1)c1ccc(F)c(F)c1`, the Percent Effect in experiment [1] is -2.82%; in experiment [2], -2.6%; in experiment [3], -3.09%; in experiment [4], 9.32%; in the experiment on Trypanosoma cruzi it was -5.03%; in experiment [5], -8.39%. Further, the Percent Effect is 8.01% in experiment [6]; -0.875% in the experiment listed under Homo sapiens; -1.06% in [7]; 3.85% in [8]; -2.49% in [9].
For the compound `COc1cccc(CN(C)Cc2ccc(C#N)cc2)c1OC`, the Percent Effect in experiment [1] is -2.85%; in experiment [2] it was -5.41%; in experiment [3] it was 2.32%; in [4] it was -6%; in the experiment with Trypanosoma cruzi, 0.586%; in experiment [5], -1.67%. Also, the Percent Effect is 7.86% in [6]; -3.25% in the experiment listed under Homo sapiens; 4.95% in [7]; -3.66% in experiment [8]; -5.17% in experiment [9].

For the origin of these results see ChEMBL document CHEMBL3988442, “University of Dundee, Small-Polar-MMV Screening Library” (2021).
